Results filed as inconclusive are left out. Activity calls are given as the source filed them. Unless noted, calls come from the whole dose curve.
Assays:
[1] = biological target: Gonadotropin-releasing hormone receptor (Homo sapiens) (UniProt P30968); experiment: Human gonadotropin-releasing hormone receptor (GnRHR) small molecule agonists, calcium flux assay in GnRHR-HEK293 cells (AID 1920063); note: nearly all actives have a fitted effect of over 35% in size
Method in brief: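 Fluorescence kinetics (480 nm excitation, 540 nm emission; 3 min, 1 s steps) report calcium mobilisation in human GnRHR-HEK293 cells in agonist mode. Dye incubation: 1 h, 37 C.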

[2] = G protein-coupled receptor (GPCR) small molecule agonists, calcium flux assay: HEK293 wild type cell line counter screen (AID 1920065)
Method in brief: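 Readout: fluorescence at 480 nm excitation/540 nm emission, sampled at 1 s intervals for 3 min. Cells had been cultured 18 h, then dye-loaded 1 h at 37 C before compound or ATP addition.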

[3] = biological target: 5-hydroxytryptamine receptor 2A (Homo sapiens) (UniProt P28223); experiment: 5-hydroxytryptamine receptor 2A (HTR2A) small molecule antagonists, cell-based qHTS assay (AID 1963586); note: nearly all actives have a fitted effect of over 45% in size
Sequence of 5-hydroxytryptamine receptor 2A (Homo sapiens) (P28223 whole entry, looked up): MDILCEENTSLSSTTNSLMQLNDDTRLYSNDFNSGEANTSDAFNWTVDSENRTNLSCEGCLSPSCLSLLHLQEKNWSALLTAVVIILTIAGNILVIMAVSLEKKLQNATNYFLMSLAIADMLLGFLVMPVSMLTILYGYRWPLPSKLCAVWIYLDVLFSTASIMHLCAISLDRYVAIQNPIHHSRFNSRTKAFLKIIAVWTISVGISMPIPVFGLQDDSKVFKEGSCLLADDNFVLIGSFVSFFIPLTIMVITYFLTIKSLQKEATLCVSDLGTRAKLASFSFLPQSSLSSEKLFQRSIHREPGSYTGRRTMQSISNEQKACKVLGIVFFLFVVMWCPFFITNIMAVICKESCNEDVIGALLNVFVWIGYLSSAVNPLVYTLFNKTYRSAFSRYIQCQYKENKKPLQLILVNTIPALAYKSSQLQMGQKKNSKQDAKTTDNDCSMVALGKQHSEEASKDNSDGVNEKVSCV
Method in brief: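 Antagonist-mode intracellular calcium assay: DOI (4 nM) added after 5 min compound pre-incubation at room temperature to dye-loaded HTR2A-CHO cells. Fluorescence followed for 3 min, sampled every second.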

[4] = biological target: 5-hydroxytryptamine receptor 2A (Homo sapiens) (UniProt P28223); experiment: 5-hydroxytryptamine receptor 2A (HTR2A) small molecule agonists, cell-based qHTS assay (AID 1963587); note: nearly all actives have a fitted effect of over 30% in size; note: potency is the fitted concentration of half-maximal effect
Method in brief: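 HTR2A-CHO cells, plated 18 h at 37 C/5% CO2, dye-loaded 1 h at 37 C; compounds in DMSO added by pin tool (agonist mode). Intracellular calcium flux read as kinetic fluorescence on FDSS over 2 min at 1 s intervals.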

[5] = biological target: Muscarinic acetylcholine receptor M1 (Homo sapiens) (UniProt P11229); experiment: Cholinergic receptor muscarinic 1 (CHRM1) small molecule antagonists, cell-based qHTS assay (AID 1963588); note: nearly all actives have a fitted effect of over 40% in size; note: potency is the fitted concentration of half-maximal effect
Sequence of Muscarinic acetylcholine receptor M1 (Homo sapiens) (P11229 whole entry, looked up): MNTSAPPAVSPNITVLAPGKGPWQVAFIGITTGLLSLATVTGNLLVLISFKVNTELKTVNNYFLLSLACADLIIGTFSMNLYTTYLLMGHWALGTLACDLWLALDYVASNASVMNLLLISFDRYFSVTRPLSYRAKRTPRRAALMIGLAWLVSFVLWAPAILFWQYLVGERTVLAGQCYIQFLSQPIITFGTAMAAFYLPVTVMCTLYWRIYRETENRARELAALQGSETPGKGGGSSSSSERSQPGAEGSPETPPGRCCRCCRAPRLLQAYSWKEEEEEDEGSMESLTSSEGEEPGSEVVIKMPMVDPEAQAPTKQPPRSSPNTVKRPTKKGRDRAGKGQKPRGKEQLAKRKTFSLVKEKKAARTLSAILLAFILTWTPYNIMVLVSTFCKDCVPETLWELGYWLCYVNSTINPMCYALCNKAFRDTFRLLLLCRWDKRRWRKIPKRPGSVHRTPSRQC
Method in brief: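 CHRM1-CHO calcium-flux assay, antagonist mode. Cells were seeded 18 h, dye-loaded 1 h at 37 C and given compound for 5 min at RT, then acetylcholine was added at 50nM. FDSS fluorescence was read 3 min; 15 concentrations, three runs.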

[6] = biological target: Muscarinic acetylcholine receptor M1 (Homo sapiens) (UniProt P11229); experiment: Cholinergic receptor muscarinic 1 (CHRM1) small molecule agonists, cell-based qHTS assay (AID 1963589); note: nearly all actives have a fitted effect of over 35% in size
Method in brief: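 Each compound was tested at 15 concentrations across three independent runs on dye-loaded CHO cells stably expressing human CHRM1, reading intracellular calcium fluorescence kinetically at 1 sec intervals.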

[7] = cAMP Responsive Elements (CRE) small molecule antagonists, cell-based qHTS assay (AID 1963591; active = well fitted inhibition curve with a large enough effect in the signal ratio in the repeat runs, not every such curve was filed as active; the % refers to the signal ratio)
Method in brief: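 Inhibition of NKH477-driven (0.25 uM final) CRE-beta-lactamase signal in HEK293T cells, 3 h compound exposure at 37 °C, detected by FRET substrate fluorescence.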

[8] = biological target: Beta-2 adrenergic receptor (Homo sapiens) (UniProt P07550); experiment: Adrenergic beta2 receptor (ADRB2) small molecule antagonists, cell-based qHTS assay (AID 1963592); note: nearly all actives have a fitted effect of over 50% in size; note: potency is the fitted concentration of half-maximal effect; for activity change, negative = inhibition: series mostly up to about 92 µM
Sequence of Beta-2 adrenergic receptor (Homo sapiens) (P07550 whole entry, looked up): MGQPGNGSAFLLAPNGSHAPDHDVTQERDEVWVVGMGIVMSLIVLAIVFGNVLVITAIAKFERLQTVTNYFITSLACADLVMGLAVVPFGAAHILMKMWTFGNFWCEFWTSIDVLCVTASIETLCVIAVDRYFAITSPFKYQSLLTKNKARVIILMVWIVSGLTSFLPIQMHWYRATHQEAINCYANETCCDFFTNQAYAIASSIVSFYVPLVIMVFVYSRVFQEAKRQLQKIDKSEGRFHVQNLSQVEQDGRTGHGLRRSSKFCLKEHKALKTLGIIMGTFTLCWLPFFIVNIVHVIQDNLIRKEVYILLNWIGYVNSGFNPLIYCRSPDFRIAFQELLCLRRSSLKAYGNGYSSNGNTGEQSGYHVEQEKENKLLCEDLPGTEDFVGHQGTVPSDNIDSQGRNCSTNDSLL
Method in brief: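 Cells (CHO, stable ADRB2 overexpression) incubated 18-20hr at 37C; compounds added from DMSO; agonist mix (1nM isoproterenol, 100uM IBMX, 25uM Ro-20-1724) added; 0.5hr RT; d2-cAMP and anti-cAMP-cryptate added; 1hr RT; 665/615 nm read.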

[9] = biological target: D(2) dopamine receptor (Homo sapiens) (UniProt P14416); experiment: Dopamine D2 receptor (DRD2) small molecule agonists, cell-based qHTS assay (AID 1963594); note: nearly all actives have a fitted effect of over 35% in size
Sequence of D(2) dopamine receptor (Homo sapiens) (P14416 whole entry, looked up): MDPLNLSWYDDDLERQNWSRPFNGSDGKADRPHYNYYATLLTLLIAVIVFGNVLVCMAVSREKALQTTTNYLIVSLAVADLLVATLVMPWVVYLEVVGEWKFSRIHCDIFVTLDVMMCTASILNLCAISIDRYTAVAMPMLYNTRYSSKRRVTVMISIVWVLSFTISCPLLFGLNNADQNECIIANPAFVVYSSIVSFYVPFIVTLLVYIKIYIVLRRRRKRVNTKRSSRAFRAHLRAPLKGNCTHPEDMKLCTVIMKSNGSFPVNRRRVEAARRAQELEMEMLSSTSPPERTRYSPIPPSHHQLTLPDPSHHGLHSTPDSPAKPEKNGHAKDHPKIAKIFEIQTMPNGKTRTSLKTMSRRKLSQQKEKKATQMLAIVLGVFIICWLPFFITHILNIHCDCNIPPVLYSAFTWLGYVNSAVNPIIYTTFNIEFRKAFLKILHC
Method in brief: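 HEK293 cells stably expressing DRD2 were cultured 24 h at 37 C, then given Ro20-1724 (0.1 mM final) and compounds for 10 min at room temperature. NKH477 (200nM) was then added for 30 min. cAMP was read by HTRF.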

[10] = biological target: D(2) dopamine receptor (Homo sapiens) (UniProt P14416); experiment: Dopamine D2 receptor (DRD2) small molecule antagonists, cell-based qHTS assay (AID 1963595; active = well fitted inhibition curve with a large enough effect in the signal ratio in the repeat runs, with a control signal flat; the % refers to the signal ratio)
Method in brief: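 Antagonism was scored as restored cAMP in HEK293-DRD2 cells. These cells were stimulated with 200 nM NKH477 and 12 nM quinpirole for 30 min at room temperature, in the presence of 0.1 mM Ro20-1724.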

[11] = biological target: KiSS-1 receptor (Homo sapiens) (UniProt Q969F8); experiment: Human kisspeptin (KISS1R) small molecule agonists, calcium flux assay in KISS1R-HEK293 cells (AID 1920064; active = well fitted activation curve with a large enough effect in the repeat runs)
Sequence of KiSS-1 receptor (Homo sapiens) (Q969F8 whole entry, looked up): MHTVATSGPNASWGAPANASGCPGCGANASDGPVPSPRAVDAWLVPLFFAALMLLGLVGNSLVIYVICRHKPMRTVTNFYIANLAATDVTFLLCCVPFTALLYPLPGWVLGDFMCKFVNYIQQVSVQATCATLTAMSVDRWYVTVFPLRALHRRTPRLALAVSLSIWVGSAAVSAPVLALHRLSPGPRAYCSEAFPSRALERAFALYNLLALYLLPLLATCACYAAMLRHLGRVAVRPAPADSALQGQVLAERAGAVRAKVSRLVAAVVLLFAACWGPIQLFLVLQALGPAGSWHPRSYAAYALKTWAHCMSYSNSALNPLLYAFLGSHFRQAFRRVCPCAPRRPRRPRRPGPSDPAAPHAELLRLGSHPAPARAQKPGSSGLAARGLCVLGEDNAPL
Method in brief: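 Measures KISS1R agonism through calcium-sensitive dye fluorescence in stably transfected HEK293 cells, read for 3 min after pin-tool compound delivery; 15-point titrations in triplicate.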

[12] = p53 small molecule agonists, cell-based qHTS assay with human liver microsomes (AID 1963577); note: potency is the fitted concentration of half-maximal effect;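 for activation: p53 response element beta-lactamase reporter cells with liver microsomes plus NADPH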
Method in brief: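 16 h, 37 C exposure of p53RE-bla cells to compounds with human liver microsomes and NADPH (0.5 mg/mL final each); detection via LiveBLAzer mixture, 2 h dark at room temperature.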

[13] = p53 small molecule agonists, cell-based qHTS assay with human liver microsomes: qHTS cell viability counter screen (AID 1963579); note: nearly all actives have a fitted effect of over 45% in size
Method in brief: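 In this multiplexed counter screen, the reporter plates were subsequently treated with CellTiter-Glo so that cell viability, reflected by luminescence, could be recorded for p53RE-bla cells dosed 16 h with compounds under microsomal activation (HLM and NADPH).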

[14] = p53 small molecule agonists, cell-based qHTS assay: qHTS cell viability counter screen (AID 1963581); note: nearly all actives have a fitted effect of over 45% in size
Method in brief: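 In the same plates used for the p53 bla reporter, HCT-116 cells given compounds for 16 h at 37 C received CellTiter-Glo; luminescence was recorded 30 min later at room temperature.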

[15] = p53 small molecule agonists, cell-based qHTS assay (AID 1963582; active = well fitted activation curve with a large enough effect in the signal ratio in the repeat runs, not every such curve was filed as active; the % refers to the signal ratio)
Method in brief: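 Compounds are pin-transferred in DMSO onto p53RE-bla cells and incubated 16 h at 37 C. The B/G FRET beta-lactamase substrate is then applied for 2 h at RT and fluorescence recorded.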

[16] = cAMP Responsive Elements (CRE) small molecule agonists, cell-based qHTS assay (AID 1963590)
Method in brief: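 Cell line: CRE-bla HEK 293T; medium DMEM/10% dialyzed FBS/0.1 mM NEAA/1 mM pyruvate/25 mM HEPES; 3 h compound exposure; beta-lactamase FRET readout after 2 h substrate loading at RT.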

[17] = biological target: Beta-2 adrenergic receptor (Homo sapiens) (UniProt P07550); experiment: Adrenergic beta2 receptor (ADRB2) small molecule agonists, cell-based qHTS assay (AID 1963593);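 note: CHO cells stably overexpressing human ADRB2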
Method in brief: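 CHO cells stably over-expressing ADRB2 were plated overnight at 37C, then dosed with compounds plus a stimulation mix containing 100uM IBMX and 25uM Ro-20-1724 for 0.5hr at room temperature. cAMP was measured by HTRF competition, 1hr.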

[18] = p53 small molecule agonists, cell-based qHTS assay with rat liver microsomes (AID 1963578); note: potency is the fitted concentration of half-maximal effect
Method in brief: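 With rat liver microsomes and NADPH present (0.5 mg/mL final each), p53RE-bla cells are treated with compound for 16 h at 37 C. LiveBLAzer detection mixture is then applied for 2 h at room temperature in the dark.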

[19] = p53 small molecule agonists, cell-based qHTS assay with rat liver microsomes: qHTS cell viability counter screen (AID 1963580); note: nearly all actives have a fitted effect of over 45% in size
Method in brief: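 In HCT-116 cells carrying a p53 response element-bla reporter, compounds were metabolically activated in situ by rat liver microsomes with NADPH over 16 h. Cell ATP content then served as the cytotoxicity measure.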
% is set by controls: 0 for no effect and ±100 for the full control effect.

Sequence of Gonadotropin-releasing hormone receptor (Homo sapiens) (P30968 whole entry, looked up): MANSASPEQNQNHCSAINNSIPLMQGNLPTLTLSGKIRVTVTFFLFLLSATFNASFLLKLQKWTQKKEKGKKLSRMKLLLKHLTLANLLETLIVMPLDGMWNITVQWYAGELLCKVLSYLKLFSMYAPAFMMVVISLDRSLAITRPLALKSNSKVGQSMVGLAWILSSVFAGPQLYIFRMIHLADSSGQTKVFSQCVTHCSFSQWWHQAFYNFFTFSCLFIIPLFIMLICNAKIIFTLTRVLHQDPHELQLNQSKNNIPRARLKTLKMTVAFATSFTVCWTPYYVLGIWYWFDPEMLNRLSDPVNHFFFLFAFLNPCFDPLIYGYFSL

CC1CCCC1
inactive: Potency [1] | Potency [2] | Potency [3] | Potency [4] | Potency [5] | Potency [6] | Potency [7] | Potency [8] | Potency [9] | Potency [10]

S=P(N1CC1)(N1CC1)N1CC1
inactive: Potency [11] | Potency [2] | Potency [13] | Potency [14] | Potency [15] | Potency [3] | Potency [5] | Potency [16] | Potency [9]
active: Potency [12] 34.1 µM

N[C@@H](Cc1ccc(O)cc1)C(=O)O
inactive: activity change [1] -0.862% [at 5.22 µM, active compounds read high] | activation [2] 1.73% [at 5.23 µM] | activity change, negative = cytotoxicity [14] 14.2% [at 5.99 µM] | activity, negative = inhibition [3] 17.7% [at 5.62 µM] | activation [4] 0.614% [at 7.02 µM] | activity, negative = inhibition [5] -1.5% [at 5.58 µM] | activation [6] 0.14% [at 6.97 µM] | activation [16] -0.513% [at 8.39 µM] | activity change, negative = inhibition [7] 0.559% [at 8.39 µM] | activity change, negative = inhibition [8] -0.134% [at 8.39 µM] | activation [17] 15.9% [at 8.39 µM] | activity change, negative = inhibition [10] 0.318% [at 8.38 µM]

Nc1c(Cl)cc(Cl)cc1[N+](=O)[O-]
inactive: Potency [1] | Potency [12] | Potency [18] | Potency [13] | Potency [19] | Potency [15] | Potency [4] | Potency [5] | Potency [6] | Potency [16] | Potency [8] | Potency [17] | Potency [9] | Potency [10]

c1ccc(C(O[C@@H]2CCCN(CCc3ccc4c(c3)OCO4)C2)c2ccccc2)cc1
inactive: Potency [1] | Potency [2] | Potency [18] | Potency [19] | Potency [14] | Potency [6] | Potency [9] | Potency [10]
active: Potency [5] 0.119 µM | Potency [8] 48.6 µM

COc1ccc2ccccc2c1
inactive: Potency [4] | Potency [5] | Potency [6] | Potency [8] | Potency [17] | Potency [9] | Potency [10]

O=S(=O)(O)c1ccccc1/C=C/c1ccc(-c2ccc(/C=C/c3ccccc3S(=O)(=O)O)cc2)cc1
inactive: Potency [1] | Potency [2] | Potency [13] | Potency [19] | Potency [14] | Potency [3] | Potency [6] | Potency [8] | Potency [10]
active: Potency [18] 11.7 µM

CCOC(=O)C1=C[C@]2(CC)CCCN3CCc4c(n1c1ccccc41)[C@@H]32
inactive: Potency [11] | Potency [2] | Potency [12] | Potency [18] | Potency [13] | Potency [3] | Potency [5] | Potency [6] | Potency [16] | Potency [8] | Potency [17] | Potency [9] | Potency [10]
active: Potency [4] 23.9 µM

O=C1Cc2ccccc2C1
inactive: Potency [3] | Potency [4] | Potency [5] | Potency [6] | Potency [8] | Potency [9] | Potency [10]

Source: PubChem BioAssay (Tox21)
